Bioassay records from PubChem.
PI5P4K alpha inh = qHTS for Inhibitors of phosphatidylinositol 5-phosphate 4-kinase (PI5P4K) | Phosphatidylinositol 5-phosphate 4-kinase type-2 alpha (Homo sapiens), P48426 | PI5P4Kalpha enzyme, ADP-Glo luminescence, 60 min; active compounds read low | max response, % | 1.2% of 330,000 active | AID 652105, 2013; active = max response of -50% or lower; inconclusive = between -30% and -50%; inactive = -30% or higher; also: value at the top dose of about 77 µM; % is scaled to controls: 0 for no effect and ±100 for the full control effect
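Compounds were pin-transferred onto PI5P4Kalpha and substrate in HEPES pH 7.4 buffer with EGTA, CHAPS and 5% DMSO. ATP (5 microM final) started the reaction, which ran 60 minutes at room temperature before ADP-Glo detection.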
POLB inh = qHTS Assay for Inhibitors of DNA Polymerase Beta. P06746. Pol beta primer extension/strand displacement, fluorescence kinetic. Potency, µM (doses to about 114 µM), for the others: top-dose activity change, negative = inhibition, hits mostly inhibitors. 1.3% of 340,000 active. AID 485314, 2010; also: potency is read from the fitted curve at half-maximal effect; % is scaled to controls: 0 for no effect and ±100 for the full control effect
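Curves were derived by four-parameter Hill fits of normalized qHTS data. The kinetic fluorescent primer-extension read was taken at 0 and 10 min after 50 nM substrate, following a 15 min room-temperature preincubation of 10 nM enzyme with compounds.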
Pol eta inh = qHTS for Inhibitors of Polymerase Eta; DNA polymerase eta (Homo sapiens), Q9Y253; recombinant Pol eta, fluorescent DNA replication assay; Potency, µM (doses to about 114 µM), inactives show at the top dose activity change, negative = inhibition, hits mostly inhibitors; 1.2% of 390,000 active; also: potency is read from the fitted curve at half-maximal effect; % is scaled to controls: 0 for no effect and ±100 for the full control effect
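Fluorescent replication assay: 50 nM final substrate added after a 15 min room-temperature compound preincubation with 10 nM enzyme. Signal taken at 0 min and again at 10 min.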
POLK inh = qHTS for Inhibitors of Polymerase Kappa; DNA polymerase kappa (Homo sapiens), Q9UBT6; 0.53% of 400,000 active; purified Pol kappa, fluorescent DNA synthesis assay, 10 min; Potency, µM (series often up to 107 µM), inactives show at the top dose activity, negative = inhibition, most hits filed as inhibitors; also: potency is read from the fitted curve at half-maximal effect; % is scaled to controls: 0 for no effect and ±100 for the full control effect
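Kinetic fluorescence readout at 0 and 10 min followed reaction start with substrate at 50 nM final. Beforehand, enzyme (10 nM Pol kappa) stood 15 min with compound at room temperature; buffer-only wells were negative controls.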
WRN helicase inh = qHTS for Inhibitors of WRN Helicase; Potency, µM (titrated, usually from 114 µM), for inactives: top-dose activity change, negative = inhibition, usual class: inhibitors; WRN helicase unwinding, fluorescent forked duplex, kinetic; 0.46% of 360,000 active; Bifunctional 3'-5' exonuclease/ATP-dependent helicase WRN (Homo sapiens), Q14191; also: potency is read from the fitted curve at half-maximal effect; % is scaled to controls: 0 for no effect and ±100 for the full control effect; nearly all actives have a fitted effect of over 55% in size
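Kinetic red-fluorescence monitoring (525/598 nm) tracks WRN helicase activity after 100 nM fluorophore-quencher forked duplex and 2 mM ATP are added to 20 nM enzyme pretreated 15 min at room temperature with compound.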
Pol iota inh = qHTS for Inhibitors of Polymerase Iota; Pol iota fluorescent replication assay, 10 min; Potency, µM (highest dose often 115 µM), for inactives: at the highest dose activity, negative = inhibition, actives largely listed as inhibitors; 1% of 390,000 active; AID 588590, 2011; also: potency is read from the fitted curve at half-maximal effect
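Fluorescent replication assay read twice, at 0 min and 10 min after adding 50 nM (final) substrate. Enzyme (10 nM) and compounds were first incubated 15 min at room temperature; enzyme-free buffer wells were negative controls.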
* hit, by the source's call; ? = inconclusive; · = not tested or not shown; ! = repeats disagree; [ ] = dose if it differs, or a comment. Sampled rows, rich in hits. Any-hit rate of the full collection: about 2.8%. Unless noted, calls follow the shape of the dose curve; as a rule, active = well fitted curve in the direction sought with a large enough effect; inconclusive = small, poorly fitted or top-dose-only effect, or another doubt; inactive = no such curve, though single readings can be large; an effect the other way counts as inactive or inconclusive.

SMILES	PI5P4K alpha inh	POLB inh	Pol eta inh	POLK inh	WRN helicase inh	Pol iota inh
Nc1ccc2nc3c(=O)n(C4CCCCC4)c(=O)[nH]c3nc2c1	?	?	?	-20%	-24%	85%
Cc1cccc(NC(=O)C2CCCN2S(=O)(=O)c2ccc(Cl)cc2)n1 (stereo unspecified)	1	10%	-1%	0%	-30%	-5%
CC1=C(c2ccc(C(C)C)cc2)S(=O)(=O)N=C1N1CCN(C(=O)c2ccco2)CC1	-6	-16%	-19%	?	-10%	50µM*
CN(C)CCNC(=O)C(=O)Nc1cc2c3c(c1)CCN3C(=O)CC2	-1	31%	4%	?	2%[11.6 µM]	40µM*
COc1ccc2oc(=O)c(-c3nc4ccc(C)cc4[nH]3)cc2c1	·	-19%	-11%	-3%[60.1 µM]	·	18%
COC(=O)c1cccnc1Oc1ccccc1	6	17%	-21%	2%	12%	-6%
CC1CCN(c2ccc(/C=N\Nc3nncn3N)cc2[N+](=O)[O-])CC1	8	-2%	-18%	-12%	-8%[11.6 µM]	13µM*
CC(C)(C)n1ncc2c(=O)n(Cc3ccc(C#N)cc3F)cnc21	·	·	·	2%	·	0%
Cc1ccc(/C=C/C(=O)O)cc1S(=O)(=O)N1CCCc2ccccc21	-90*	3%	3%	-19%	-5%	-5%
Cc1nc2c(C(=O)NCc3ccccc3Cl)c[nH]n2c(=O)c1Cc1cccc(Cl)c1	·	56µM*	?	-42%	·	56µM*
CC(C)(C)c1c(Cl)c(O)c(-c2ccccc2)c(=O)n1-c1ccccc1	3	11%	9%	-12%	50µM*	1.1µM*
Cc1cc2nc(-c3cccc(NC(=O)CSc4ccc(Cl)cc4)c3)oc2cc1C	·	-19%	-18%	-14%	·	2%
Cc1ccc(-c2csc(C3=C(O)CN(NC(=O)c4ccc([N+](=O)[O-])cc4)C3=N)n2)cc1	-7	?	-2%	-4%	-1%	-9%
O=C(O)COc1ccccc1C=NNC(=O)c1ccc(NS(=O)(=O)c2cccs2)cc1	-57*	·	3%	-6%	-20%	-5%
O=C(/C=C/c1ccccc1)c1ccccc1	-3	46%	?	-19%	-17%[57.1 µM]	22µM*
O=C(CSc1nc2c([nH]c3ccccc32)c(=O)n1-c1ccc(Cl)cc1)NCC1CCCO1 (stereo unspecified)	·	4%	-17%	-5%[60.1 µM]	·	12%
O=C(CSc1nc(O)cc(=O)n1-c1ccccc1)NCc1ccccc1	·	3%	-5%	-26%	-18%	40µM*
CCC(C)C(=O)OCC1(c2ccc(C)cc2OC(=O)C(C)C)CO1 (stereo unspecified)	-2	40µM*	-17%	-25%	1%	?
CCOc1cc(/C=C2\C(=O)N(CCc3ccc(OC)c(OC)c3)C(C)=C2C(=O)OC)ccc1O	2	19%	-10%	-5%	79µM*	14%
CC(CCc1ccco1)NC(=O)CCc1nnc2ccc(NCc3ccccc3Cl)nn12 (stereo unspecified)	-1	-26%	4%	-1%	-8%	-15%
Nc1c(C(=O)OCC(=O)Nc2cccc([N+](=O)[O-])c2)[nH]c(=O)[nH]c1=O	?	·	25µM*	-32%	?	?
COc1cccc(/C=N/NC(=O)c2cc(-c3cccn3C)n[nH]2)c1	0	35µM*	?	?	1%	?
COCCNC(=O)c1cccc(-n2c(C)nc3cccnc32)c1	·	16%	-7%	2%	·	55%
COc1cc(/C=N/NC(=O)C(Cc2c[nH]c3ccccc23)NC(=O)OCC(C)C)cc([N+](=O)[O-])c1O (stereo unspecified)	1	?	?	-3%	-20%	110%
COc1ccc([C@@H]2CC(=O)[C@@H]3CN(S(=O)(=O)c4ccc(C)cc4)[C@H](c4ccccc4)C[C@@H]3N2S(=O)(=O)c2ccccc2)cc1	-9	·	·	·	1%	·
SMILES	PI5P4K alpha inh	POLB inh	Pol eta inh	POLK inh	WRN helicase inh	Pol iota inh
O=C(COCc1cc(-c2cccs2)on1)NCc1ccc(F)cc1	·	1%	-7%	-7%	·	2%
O=C1N=c2ccccc2=C1c1sc(Nc2cccc(O)c2)nc1O	?	-18%	-10%	-5%	2%	-10%
Cn1c(=O)[nH]c(=O)c2c1[nH]c(=S)n2Cc1ccc(Cl)cc1	-92*	73%	2%	-7%	-6%	-15%
CC(C)(C)N/N=C1\CC(c2ccccc2)Oc2ccccc21 (stereo unspecified)	8	1%[57.1 µM]	-27%	-6%[60.1 µM]	-8%	35%
CCCC(=O)Nc1cccc(-c2nc3cc(C)c(C)cc3o2)c1C	·	31%	-4%	-1%	·	12%
CCC(C)COC(c1ccccc1)(c1ccccc1)C(Oc1nc(C)cc(C)n1)C(=O)O (stereo unspecified)	-2	0%	9%	-16%	11%	79µM*
Cc1sc2nc(CSC(C)C(=O)Nc3ccccn3)[nH]c(=O)c2c1C (stereo unspecified)	-1	·	71µM*	-16%	-8%	-15%
O=C(COC(=O)c1ccc([N+](=O)[O-])o1)NC1CCCC1	2	·	?	-13%	-9%	79µM*
Cc1ccc(/C=N/NC(=O)c2ccc(Cn3cc([N+](=O)[O-])cn3)o2)cc1	1	-23%	-2%	-11%	3%	16%
O=C(Nc1cc(-c2nc3ccccc3o2)ccc1Cl)c1sc2c([N+](=O)[O-])cccc2c1Cl	·	7%	-8%	2%	·	3%
CN(CCOc1ccccc1)C(=O)c1ccc(Cl)c(S(=O)(=O)N2CCCCC2)c1	6	·	-11%	-11%	-1%	8%
O=C(NCc1ccco1)C1CCCN(S(=O)(=O)c2ccc(-n3cnnn3)cc2)C1 (stereo unspecified)	-26	25µM*	20µM*	?	-20%[57.1 µM]	?
COC(=O)Cc1c(C)nc2nc(-c3ccc(Cl)cc3)[nH]n2c1=O	?	12%	-7%	-10%	11%	-7%
COC(=O)c1cc2sc(C)cc2n1Cc1nc(-c2ccc(C)cc2)oc1C	·	-6%	·	-10%	·	20%
N#Cc1ccc(/C=N/NC(=S)Nc2ccc(S(=O)(=O)N3CCOCC3)cc2)cc1	-13	-2%	-17%	-2%	-11%	23%
Cc1ccc(S(=O)(=O)N2CCOCC2)cc1C(=O)Nc1ccc(S(=O)(=O)Nc2nccs2)cc1	-7	1%	-3%	-7%	-10%	-17%
